According to the supplement of paper PMC6555819:

Each sequence was assayed on VDR:RXRa (NR concentration 270 nM, RXRa partner concentration 90 nM) (assay: PBM binding z-score (relative to random genomic background probes); higher = stronger binding; sequences stand for … in GC…GCGATTGACAGCGTAGAATGAAGG).
Procedure: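 Protein-binding microarray (Agilent 4x180K custom design, double-stranded 60-nt probes: 5' GC cap, 34-nt variable region, 24-nt constant primer region; full probe sequence given). Purified or IVT nuclear receptor:RXRα heterodimers (3:1 NR:RXRα, mostly 270:90 nM) or homodimers were incubated for 1 h in PBS with 2% milk and no ligand, then detected with Alexa488 antibodies. Fluorescence from o1-orientation probes (~5 replicates averaged) was converted to z-scores against 500 random hg19 background probes. Variable regions are seed direct-repeat (DR0–DR5) sites, all their single-nucleotide variants and half-site ablations.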

Sequence | PBM binding z-score
CCGAGTAGGTTATGGGGTATTCAGGCAACGGTGA | 0.559
ATAGGTAGGTTACATCCGGGTCATTCAGGCTATG | 4.21
GCATATAGGTAATACAAGGTGAATGTCCGATTGT | 0.106
ATCTCTAGGTAACCAAGTTCAGTTAATGCCGAAC | 4.33
TCTCGGAGGACTCGAAAGGTCAGAGCTCGACATC | 2.4
CCGACTGGGGCAAGGGTTACCATACTCAGTACGA | -0.292
CGTCAAATTTCAACTAAGGTAACGTAAAGCACGC | 0.709
ACTTACGTGTCAACGAGGTTATAGCACGCGTATA | 5.46
CCTTACGGGTCACGAGGTGATAGCACGACGAGCG | 4.18
AGAACGAGGGAAATGAGTTGATAGCACGGGTGGC | 0.62
TCATATAGGGAAAAGGTGAAAGTCGGTGTGGTAA | 1.29
ATATGTAGGTTAGCTGGGATCATTCAGACTAGGC | 0.919
ATCTCTTGGTAAGACTCAGTTCAGTGAAGAACGC | 0.946
AGAACGAGGGCACGCTGACTTGATAGCAGAGTAG | 1.02
GCAGACAGGTGAAATGCAGGTAACTCAGGGTGGC | -0.417
ACTTACGGGTCAATGAGGTTATAGCACGCGTATA | 7.74
CGTCCAAGGTCATAGGAGGTCAGGGAAGACAGAT | 6.49
CCTACTGAGCCACGAAAGGTCATTGATTCAGTGA | 3.97
GCATATAGGTAATACAAGGTGTAAGTCCGATTGT | -0.12
AGTCAAAGTTCAGGACGAGGTAACGTATAGCACG | 3.14

Sequence | PBM binding z-score
CAGCCTAGGTCCGGGCCAGTATAGGAGGAACGTT | -0.982
CCCGCTAGGTCAATGGTCAGCTAAAGCAGCTCGC | 1.02
GCAGCTAGGTCAGGTTGGTCAGCTAACGGGTACG | 0.358
ATCTCTAGGTATAGTTCAGTGAAAGATCGATAGA | 1.04
AGAATAAGGTTATTAAGATCAGGGAATTGCGGTC | 1.95
CTCGAAAGGTCGCTTGAGGTGAGTATACGGATAA | 3.4
CCTACTGGGCCAAAGATCATTGATTCCAATGCTC | -0.31
AGTCAACGTTCAGGACGAGGTAACGTAAAGCACG | -0.317
CAAACTAGGTCACAGAGGTCAAAGTACGTGCGTA | 7.94
AATACAGGGTCACTAAGCCAGAGTAGGTACGAAT | 4.02
CCGATTAGTTGACCATAAGGGCAACCGAAGCTCG | 0.252
TCTTGTAGATCAACAGGAGGTTTAGAAAGATCGA | 0.171
AGAATGAGGTTAGGATCAGGGAAACAGAATACAT | 0.51
GCTTCTAGGTCAGGTTGGTCAGCTAACGGGTACG | 0.953
CGTCCAAGGTCATAGGAGGTCAGTGCAGACAGAT | 6.74
TAGCCTAGGTCATTCAGGGGCGAGTATAGAAAGC | 4.57
CCTTACGGGTCACACCAGGTTATAGCATCGGAGT | 4.89
GCGATTAGTTGAAAGGGCAACCGAATGATTCTCG | 0.316
ATCCCTAGGTAACCAAGTTCAGTGAATGCCGAAC | 4.31
TCTGCTAGGTCAACGATGGTCCGCTAATCTGCTA | 1.14
